Experimental data from PubChem BioAssay (Tox21).
Activity calls are given as the source filed them. Calls come from the whole dose curve.

biological target: Gonadotropin-releasing hormone receptor (Homo sapiens) (UniProt P30968); experiment: Human gonadotropin-releasing hormone receptor (GnRHR) small molecule agonists, calcium flux assay in GnRHR-HEK293 cells (AID 1920063); settings: calcium flux fluorescence, agonist mode; series mostly up to 57.6 µM; activity change: at the top concentration; note: nearly all actives have a fitted effect of over 35% in size
From the text: National Center for Advancing Translational Sciences [NCATS]
Division of Preclinical Innovation [DPI]
U.S. Environmental Protection Agency [EPA]
National Institutes of Environmental Health Sciences [NIEHS]
National Toxicology Program [NTP]
U.S. Food and Drug Administration [FDA]
Gonadotropin-releasing hormone receptor (GnRHR) is a G-protein-coupled receptor (GPCR) and acts (through phospholipase C) to increase intracellular inositol trisphosphate and then release intracellular calcium stores. Cell-based GnRHR-Hek293 calcium influx assay is using HEK293 cells that have been genetically engineered to express the human GnRHR, which activity can be measured by calcium signaling. A compound/drug can activate (agonist) GnRHR that can be monitored by levels of intracellular calcium.
GnRHR-HEK293 cells developed by Codex Corp contain human GnRHR reporter gene, which was stably integrated into HEK 293 cells. The compound activation can be detected by fluorescence intensity via calcium flux assay. This cell line has been used to screen the Tox21 10K compound library to identify GnRHR agonists.
GnRHR-Hek293 cells were dispensed at 1500cells/4uL/well in 1536-well black wall/clear bottom plates using a multidrop dispenser. After the assay plates were incubated at a 37 C/5% CO2 incubator for 18 hours, 4 uL of Calcium Dye Solution was added to each well. The plates were incubated at 37 C for 1 hour. For agonist mode, 23 nL of compounds dissolved in DMSO, positive controls or DMSO only was transferred to the assay plate by a pin tool station. The fluorescence intensity in the plates was measured using FDSS 7000EX kinetic plate reader with a filter set of Ex/Em=480/540 for 3 min at 1 sec intervals. Each test compound was measured at 15 concentrations and in triplicates.
% is set by controls: 0 for no effect and ±100 for the full control effect.

Gonadotropin-releasing hormone receptor (Homo sapiens), sequence (P30968 whole entry, looked up): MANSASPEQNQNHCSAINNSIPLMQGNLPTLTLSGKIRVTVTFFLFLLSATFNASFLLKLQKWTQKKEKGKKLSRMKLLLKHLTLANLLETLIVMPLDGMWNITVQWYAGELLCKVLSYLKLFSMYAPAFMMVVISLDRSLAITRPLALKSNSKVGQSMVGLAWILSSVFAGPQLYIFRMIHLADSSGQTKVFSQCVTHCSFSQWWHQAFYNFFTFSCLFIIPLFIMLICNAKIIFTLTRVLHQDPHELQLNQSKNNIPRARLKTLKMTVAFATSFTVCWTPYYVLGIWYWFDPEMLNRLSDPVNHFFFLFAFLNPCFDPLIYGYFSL

Row | Compound | activity change
1 | O=c1c(O)c(-c2ccc(O)cc2O)oc2cc(O)cc(O)c12 | 5.68% (inactive)
2 | CC(C)OC(=O)C(C)N(C(=O)c1ccccc1)c1ccc(F)c(Cl)c1 (stereo not given) | -0.927% (inactive)
3 | Cc1ccc2oc(CN(Cc3ccccc3)C(=O)Nc3c(F)cc(F)cc3F)c(-c3ccc(Cl)cc3)c2c1 | 7.58% (inactive)
4 | OCC(CO)n1cnc(-c2ccc(F)cc2)c1-c1ccnc(Oc2ccccc2)n1 | -0.0934% (inactive)
5 | N#CCc1ccc(Cl)cc1Cl | -0.207% (inactive)
6 | CCCCC(CC)COC(=O)COc1ccc(Cl)cc1Cl (stereo not given) | 0.662% (inactive)
7 | CC(C(=O)O)c1ccc2c(c1)Cc1cccnc1O2 (stereo not given) | 1.35% [at 26.4 µM, active compounds read high] (inactive)
8 | NC1CCN(c2nc3c(cc2F)c(=O)c(C(=O)O)cn3-c2ccc(F)cc2F)C1 (stereo not given) | -1.38% [at 26.4 µM, active compounds read high] (inactive)
9 | C=CCOC(=O)/C=C\C(=O)OCC=C | -0.369% (inactive)
10 | CC(CO)(CO)C(=O)O | 0.978% (inactive)
11 | N#C/C(=C1\SCC(c2ccccc2Cl)S1)n1ccnc1 (stereo not given) | 0.571% [at 26.4 µM, active compounds read high] (inactive)
12 | COc1cc2c(cc1OC)-c1cc3ccc(OC)c(OC)c3c[n+]1CC2 | 12.6% (inactive)
13 | O=C1CCCCO1 | 0.833% (inactive)
14 | CC(C(=O)O)c1ccc(CC2CCCC2=O)cc1 (stereo not given) | 7.35% [at 26.4 µM, active compounds read high] (inactive)
15 | O=C(O)c1cc(Cl)cc([N+](=O)[O-])c1Cl | -0.655% (inactive)
16 | CN(C)CCN1C(=O)c2ccccc2N(C)c2ccccc21 | 0.139% [at 26.4 µM, active compounds read high] (inactive)
17 | Cc1c(C(=O)NCCO)[n+](=O)c2ccccc2n1[O-] | 0.0474% [at 26.4 µM, active compounds read high] (inactive)
18 | CCOC(=O)C1CC(=O)C(=C(O)C2CC2)C(=O)C1 (stereo not given) | -0.283% (inactive)
19 | Cn1c(=O)cc(Oc2ccc(F)cc2F)c2cnc(NCC(C)(C)O)nc21 | -0.176% (inactive)
20 | COc1cc2nc(N3CCN(C(=O)C4CCCO4)CC3)nc(N)c2cc1OC (stereo not given) | 0.46% [at 26.4 µM, active compounds read high] (inactive)

Row | Compound | activity change
21 | CC(=O)c1cccnc1 | -0.051% (inactive)
22 | COc1ccccc1N1CCN(CC(O)COc2cc(OC)c(OC)c(OC)c2)CC1 (stereo not given) | 0.0866% [at 26.4 µM, active compounds read high] (inactive)
23 | CC1CCCCC1 | -0.649% (inactive)
24 | Cc1cc(O)c(C(C)(C)C)cc1Sc1cc(C(C)(C)C)c(O)cc1C | 3.18% (inactive)
25 | CNC(=O)c1cnn(-c2nc(N)c3ncn([C@@H]4O[C@H](CO)[C@@H](O)[C@H]4O)c3n2)c1 | 0.252% [at 26.4 µM, active compounds read high] (inactive)
26 | CCN(CC)CCNC(=O)c1cc(Cl)c(N)cc1OC | -0.812% [at 26.4 µM, active compounds read high] (inactive)
27 | CCNC(=O)C(C)OC(=O)Nc1ccccc1 (stereo not given) | 0.0054% (inactive)
28 | Nc1nc(-c2ccccc2)c(Br)c(=O)[nH]1 | -0.586% [at 26.4 µM, active compounds read high] (inactive)
29 | O=C(O)CCCC[P+](c1ccccc1)(c1ccccc1)c1ccccc1 | -1.44% [at 26.4 µM, active compounds read high] (inactive)
30 | NC12CC3CC(CC(C3)C1)C2 | -0.214% [at 26.4 µM, active compounds read high] (inactive)
31 | [Cl][Sc]([Cl])[Cl] | -0.777% (inactive)
32 | CCCCC(=O)O[C@]1(C(=O)CO)[C@H](C)C[C@H]2[C@@H]3CCC4=CC(=O)C=C[C@]4(C)[C@@]3(F)[C@@H](O)C[C@@]21C | 1.6% [at 26.4 µM, active compounds read high] (inactive)
33 | CN(C)[C@@H]1C(=O)C(C(=O)NCN2CCCC2)=C(O)[C@@]2(O)C(=O)C3=C(O)c4c(O)cccc4[C@@](C)(O)C3C[C@@H]12 (stereo not given in full) | 1.24% [at 26.4 µM, active compounds read high] (inactive)
34 | C=C(C)C(=O)OCCCC | 0.422% (inactive)
35 | Cc1cccc(CN2CCN(C(c3ccccc3)c3ccc(Cl)cc3)CC2)c1 (stereo not given) | -0.626% [at 26.4 µM, active compounds read high] (inactive)
36 | CCCCCc1ccco1 | 1.55% [at 26.4 µM, active compounds read high] (inactive)
37 | Nc1nc(-c2ccc([N+](=O)[O-])cc2)cs1 | -1.04% (inactive)
38 | CCc1cccc(CC)c1 | -0.626% (inactive)
39 | Cc1ccc(CCn2c3c(c4cc(Cl)ccc42)CN(C)CC3)cn1 | 2.72% [at 26.4 µM, active compounds read high] (inactive)
40 | CC(C)SCc1ccco1 | 2.71% [at 26.4 µM, active compounds read high] (inactive)
